Measurements taken from PubChem BioAssay (Tox21).
Inconclusive results are not listed. Calls of active or inactive are those of the source. Calls come from the whole dose curve; as a rule, active = well fitted curve in the direction sought with a large enough effect in the repeat runs; inconclusive = weak or mixed curves; inactive = no such curve, though single readings can be large; an effect the other way counts as inactive or inconclusive. Non-standard residues stand in square brackets, D forms with d. Residues, ends and D or L forms follow the SMILES beside them. *: point of attachment. Sta = CC(C)C[C@H](N)[C@@H](O)CC(=O)O; Isovaleryl = CC(C)CC(=O)*

What was measured:
[1] = biological target: Nuclear receptor subfamily 1 group I member 2 (Homo sapiens) (UniProt O75469); test: CYP3A4 induction through human pregnane X receptor (PXR) by small molecules, qHTS assay (AID 1346984); note: nearly all actives have a fitted effect of over 40% in size
Method in brief: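 Luminescence readout: luciferase signal after One-Glo (30 min, room temperature), following 3 h at 37C with 3uM final Luciferin-IPA P450 substrate. Cells were DPX-2 (HepG2, PXR/CYP3A4-luc co-transfected) dosed for 24 h.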

[2] = biological target: Nuclear receptor subfamily 1 group I member 2 (Homo sapiens) (UniProt O75469); test: Human pregnane X receptor (PXR) activation by small molecules, qHTS assay (AID 1346985); note: nearly all actives have a fitted effect of over 40% in size
Method in brief: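 DPX-2 cells (HepG2 co-transfected with a PXR response element and a CYP3A4-promoter luciferase construct) were seeded at 2,000 per well, rested 5 hr at 37C, then exposed to DMSO-dissolved compounds for 24 hr. Activation was read as luciferase luminescence.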

[3] = biological target: Cytochrome P450 2D6 (Homo sapiens) (UniProt P10635); test: Cytochrome P450 Family 2 Subfamily D Member 6 (CYP2D6) small molecule antagonists: luciferase reporter qHTS assay (AID 1671196); note: nearly all actives have a fitted effect of over 50% in size; note: potency is the fitted concentration of half-maximal effect; for activity change, negative = inhibition: series mostly up to about 120 µM
Cytochrome P450 2D6 (Homo sapiens), sequence (P10635 whole entry, looked up): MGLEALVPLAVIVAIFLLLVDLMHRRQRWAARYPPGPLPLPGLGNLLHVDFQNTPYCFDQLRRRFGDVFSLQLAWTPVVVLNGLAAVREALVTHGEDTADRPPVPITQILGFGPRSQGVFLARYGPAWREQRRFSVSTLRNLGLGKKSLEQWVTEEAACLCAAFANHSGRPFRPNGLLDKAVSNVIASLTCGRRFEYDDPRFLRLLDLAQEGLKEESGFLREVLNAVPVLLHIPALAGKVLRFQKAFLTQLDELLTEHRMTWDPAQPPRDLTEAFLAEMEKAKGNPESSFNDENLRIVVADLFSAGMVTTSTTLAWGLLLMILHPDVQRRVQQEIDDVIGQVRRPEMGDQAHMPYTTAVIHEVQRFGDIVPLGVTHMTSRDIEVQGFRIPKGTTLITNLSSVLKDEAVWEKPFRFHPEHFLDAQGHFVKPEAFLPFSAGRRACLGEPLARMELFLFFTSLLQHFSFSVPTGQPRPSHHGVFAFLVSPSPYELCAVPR
Method in brief: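 Read-out is luminescence from luciferin formed by CYP2D6 turnover of a proluciferin substrate, recorded as relative luminescence units. Reactions ran 1 h at room temperature after NADPH regeneration solution was added.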

[4] = biological target: Cytochrome P450 2C9 (Homo sapiens) (UniProt P11712); test: Cytochrome P450 Family 2 Subfamily C Member 9 (CYP2C9) small molecule antagonists: luciferase reporter qHTS assay (AID 1671198); note: nearly all actives have a fitted effect of over 50% in size; note: potency is the fitted concentration of half-maximal effect; for activity change, negative = inhibition: series mostly up to about 120 µM
Cytochrome P450 2C9 (Homo sapiens), sequence (P11712 whole entry, looked up): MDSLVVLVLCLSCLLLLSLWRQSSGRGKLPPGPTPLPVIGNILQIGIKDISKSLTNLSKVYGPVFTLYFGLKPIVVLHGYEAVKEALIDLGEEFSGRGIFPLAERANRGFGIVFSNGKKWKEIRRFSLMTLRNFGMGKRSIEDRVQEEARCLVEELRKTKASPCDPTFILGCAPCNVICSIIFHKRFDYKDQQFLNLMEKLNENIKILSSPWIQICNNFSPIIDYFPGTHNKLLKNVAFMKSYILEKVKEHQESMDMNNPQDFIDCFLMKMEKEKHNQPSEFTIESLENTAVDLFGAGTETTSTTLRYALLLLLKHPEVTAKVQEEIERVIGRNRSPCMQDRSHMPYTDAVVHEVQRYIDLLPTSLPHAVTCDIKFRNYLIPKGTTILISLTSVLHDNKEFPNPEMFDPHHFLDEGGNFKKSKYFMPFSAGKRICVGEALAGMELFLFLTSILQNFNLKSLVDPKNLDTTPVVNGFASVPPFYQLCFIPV
Method in brief: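 P450-Glo proluciferin substrate with CYP2C9 enzyme; 10 min RT preincubation, then NADPH regeneration 1 h at 37C; luciferin detection reagent 20 min RT, luminescence in relative luminescence units.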

[5] = biological target: Cytochrome P450 1A2 (Homo sapiens) (UniProt P05177); test: Cytochrome P450 Family 1 Subfamily A Member 2 (CYP1A2) small molecule antagonists: luciferase reporter qHTS assay (AID 1671199); note: nearly all actives have a fitted effect of over 50% in size; note: potency is the fitted concentration of half-maximal effect; for activity change, negative = inhibition: series mostly up to about 120 µM
Cytochrome P450 1A2 (Homo sapiens), sequence (P05177 whole entry, looked up): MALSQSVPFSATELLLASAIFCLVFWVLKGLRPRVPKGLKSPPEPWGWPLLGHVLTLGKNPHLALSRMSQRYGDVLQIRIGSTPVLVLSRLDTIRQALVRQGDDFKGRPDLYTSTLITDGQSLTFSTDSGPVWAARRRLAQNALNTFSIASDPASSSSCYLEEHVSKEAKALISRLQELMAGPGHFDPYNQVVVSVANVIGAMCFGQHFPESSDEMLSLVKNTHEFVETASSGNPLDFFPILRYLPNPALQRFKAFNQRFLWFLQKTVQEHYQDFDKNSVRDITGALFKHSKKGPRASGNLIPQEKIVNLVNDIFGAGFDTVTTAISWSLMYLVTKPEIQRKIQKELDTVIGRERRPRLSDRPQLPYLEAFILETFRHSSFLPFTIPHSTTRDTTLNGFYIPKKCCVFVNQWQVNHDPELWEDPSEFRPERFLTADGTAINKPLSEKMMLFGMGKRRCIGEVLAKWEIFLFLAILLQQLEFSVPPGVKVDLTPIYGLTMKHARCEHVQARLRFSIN
Method in brief: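 P450-Glo CYP1A2, 1536-well qHTS: enzyme/proluciferin substrate + cpd (DMSO), 10 min RT; NADPH regen, 1 h RT; detection reagent, 20 min; luminescence, RLU.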

[6] = biological target: Voltage-gated inwardly rectifying potassium channel KCNH2 (Homo sapiens) (UniProt Q12809); test: Human Ether-a-go-go-Related Gene (hERG) channel small molecule antagonists: fluorescence cell-based qHTS assay (AID 1671200);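 note: hERG-expressing U2OS cells given a thallium stimulus after FluxOR II dye loading; series mostly up to about 77 µM; nearly all actives have a fitted effect of over 50% in size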
Voltage-gated inwardly rectifying potassium channel KCNH2 (Homo sapiens), sequence (Q12809 whole entry, looked up): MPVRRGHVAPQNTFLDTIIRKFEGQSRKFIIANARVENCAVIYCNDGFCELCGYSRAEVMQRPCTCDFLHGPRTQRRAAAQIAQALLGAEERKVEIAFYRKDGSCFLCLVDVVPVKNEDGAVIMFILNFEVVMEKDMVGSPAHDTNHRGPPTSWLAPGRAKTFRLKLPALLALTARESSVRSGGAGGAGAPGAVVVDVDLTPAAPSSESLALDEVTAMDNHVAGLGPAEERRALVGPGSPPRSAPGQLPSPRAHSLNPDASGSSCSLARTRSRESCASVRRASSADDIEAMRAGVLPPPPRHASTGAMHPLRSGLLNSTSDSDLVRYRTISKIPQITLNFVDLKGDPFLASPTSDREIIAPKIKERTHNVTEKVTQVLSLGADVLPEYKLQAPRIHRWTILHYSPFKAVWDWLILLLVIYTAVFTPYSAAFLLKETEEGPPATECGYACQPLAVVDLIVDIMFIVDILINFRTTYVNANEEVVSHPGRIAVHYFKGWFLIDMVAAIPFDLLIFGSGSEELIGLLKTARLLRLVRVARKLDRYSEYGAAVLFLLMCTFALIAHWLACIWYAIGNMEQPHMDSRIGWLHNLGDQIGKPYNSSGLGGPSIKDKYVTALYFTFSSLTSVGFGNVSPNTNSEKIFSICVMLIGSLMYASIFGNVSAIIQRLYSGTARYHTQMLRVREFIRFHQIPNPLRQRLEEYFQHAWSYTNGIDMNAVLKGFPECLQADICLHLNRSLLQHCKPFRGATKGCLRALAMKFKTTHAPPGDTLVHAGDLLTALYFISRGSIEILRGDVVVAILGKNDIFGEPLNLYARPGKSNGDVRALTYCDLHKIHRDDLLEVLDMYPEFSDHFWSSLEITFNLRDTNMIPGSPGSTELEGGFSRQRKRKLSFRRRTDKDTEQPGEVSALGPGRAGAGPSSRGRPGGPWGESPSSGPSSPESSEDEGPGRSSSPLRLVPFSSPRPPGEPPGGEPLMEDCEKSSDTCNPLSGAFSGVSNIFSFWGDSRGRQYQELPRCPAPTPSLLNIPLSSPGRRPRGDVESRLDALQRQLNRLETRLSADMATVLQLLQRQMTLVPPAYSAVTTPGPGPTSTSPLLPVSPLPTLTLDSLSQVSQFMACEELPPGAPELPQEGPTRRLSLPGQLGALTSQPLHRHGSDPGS
Method in brief: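 Thallium served as the potassium surrogate; its influx into dye-loaded U2OS cells carrying the channel was measured by fluorescence over 2 min.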

[7] = biological target: Cytochrome P450 3A4 (Homo sapiens) (UniProt P08684); test: Cytochrome P450 Family 3 Subfamily A Member 4 (CYP3A4) small molecule antagonists: luciferase reporter qHTS assay (AID 1671201)
Cytochrome P450 3A4 (Homo sapiens), sequence (P08684 whole entry, looked up): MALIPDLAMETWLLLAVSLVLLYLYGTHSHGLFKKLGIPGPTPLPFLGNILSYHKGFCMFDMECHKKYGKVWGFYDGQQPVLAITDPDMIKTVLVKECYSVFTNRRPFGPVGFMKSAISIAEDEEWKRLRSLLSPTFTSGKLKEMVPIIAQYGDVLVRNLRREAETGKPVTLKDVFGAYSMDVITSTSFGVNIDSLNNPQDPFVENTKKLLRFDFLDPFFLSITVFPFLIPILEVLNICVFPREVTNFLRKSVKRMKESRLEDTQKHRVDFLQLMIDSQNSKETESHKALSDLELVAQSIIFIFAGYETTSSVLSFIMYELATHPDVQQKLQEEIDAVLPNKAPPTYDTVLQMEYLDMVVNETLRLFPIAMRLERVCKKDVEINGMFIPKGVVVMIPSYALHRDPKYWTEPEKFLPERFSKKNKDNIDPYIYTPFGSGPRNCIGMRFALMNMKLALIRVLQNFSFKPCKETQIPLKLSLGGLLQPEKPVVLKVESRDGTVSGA
Method in brief: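 Relative luminescence units after 20 min with luciferin detection reagent served as read-out. Beforehand, CYP3A4 turned over a proluciferin substrate for 1 h at room temperature with NADPH regeneration, following 10 min compound preincubation.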

[8] = biological target: Cytochrome P450 2C19 (Homo sapiens) (UniProt P33261); test: Cytochrome P450 Family 2 Subfamily C Member 19 (CYP2C19) small molecule antagonists: luciferase reporter qHTS assay (AID 1671197); note: nearly all actives have a fitted effect of over 65% in size; note: potency is the fitted concentration of half-maximal effect; for activity change, negative = inhibition: series mostly up to about 120 µM
Cytochrome P450 2C19 (Homo sapiens), sequence (P33261 whole entry, looked up): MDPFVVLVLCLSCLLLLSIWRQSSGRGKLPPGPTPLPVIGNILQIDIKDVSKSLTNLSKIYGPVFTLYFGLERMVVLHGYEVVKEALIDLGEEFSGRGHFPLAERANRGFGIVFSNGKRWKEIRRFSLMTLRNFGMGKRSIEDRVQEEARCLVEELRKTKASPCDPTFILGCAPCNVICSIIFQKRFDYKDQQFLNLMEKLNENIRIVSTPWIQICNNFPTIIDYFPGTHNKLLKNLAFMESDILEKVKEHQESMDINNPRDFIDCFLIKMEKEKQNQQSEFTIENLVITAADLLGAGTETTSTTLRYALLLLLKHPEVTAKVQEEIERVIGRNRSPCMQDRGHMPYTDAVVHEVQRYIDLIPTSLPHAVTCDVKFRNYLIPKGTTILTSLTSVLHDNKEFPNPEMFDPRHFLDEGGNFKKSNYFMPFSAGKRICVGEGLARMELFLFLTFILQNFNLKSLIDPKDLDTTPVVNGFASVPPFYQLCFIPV
Method in brief: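 CYP2C19 P450-Glo, 1536-well qHTS. Cpd + enzyme/proluciferin substrate 10 min RT; + NADPH regen, 37C 1 h; stop with luciferin detection reagent, 20 min RT, luminescence (RLU). Pos ctrl ketoconazole.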
% is set by controls: 0 for no effect and ±100 for the full control effect.

CN1CCN(C(=O)C2CCCCC2)CC1
inactive: outcome [1] | outcome [2] | Potency [3] | Potency [4] | Potency [5] | Potency [6] | Potency [7]

C[C@]12C=CC(=O)C=C1[C@@H](F)C[C@@H]1[C@@H]2[C@@H](O)C[C@@]2(C)[C@H]1CC[C@]2(O)C(=O)CO
inactive: outcome [1] | outcome [2] | Potency [3] | Potency [8] | Potency [4] | Potency [5] | Potency [6]

O=C(O)P(=O)(O)O
inactive: outcome [1] | outcome [2] | Potency [3] | Potency [8] | Potency [4] | Potency [5] | Potency [6] | Potency [7]

CC(C)CC(=O)N[C@H](C(=O)N[C@H](C(=O)N[C@@H](CC(C)C)[C@@H](O)CC(=O)N[C@@H](C)C(=O)N[C@@H](CC(C)C)[C@@H](O)CC(=O)O)C(C)C)C(C)C (Isovaleryl-VV[Sta]A[Sta]-OH)
inactive: outcome [1] | outcome [2] | Potency [8] | Potency [4] | Potency [6] | Potency [7]

CC(C)OC(=O)C(C(=O)OC(C)C)=C1SC=CS1
inactive: outcome [1] | outcome [2] | Potency [3] | Potency [6] | Potency [7]
active: Potency [8] 34.7 µM | Potency [5] 13.8 µM

CC(=O)OCC(=O)[C@@]1(O)CC[C@H]2[C@@H]3CCC4=CC(=O)C=C[C@]4(C)[C@H]3[C@@H](O)C[C@@]21C
inactive: outcome [1] | outcome [2] | Potency [8] | Potency [4] | Potency [5]

N=C(N)N1CCc2ccccc2C1
inactive: outcome [1] | outcome [2] | activity change, negative = inhibition [3] -15.2% [at 10.5 µM] | activity change, negative = inhibition [8] 22.1% [at 10.5 µM] | activity change, negative = inhibition [4] 6.48% [at 10.5 µM] | activity change, negative = inhibition [5] 0.421% [at 10.5 µM] | activity change, negative = inhibition [6] -6.17% [at 6.97 µM]

Nc1ccc(C(=O)NCC(=O)O)cc1
inactive: outcome [1] | outcome [2] | Potency [8] | Potency [4] | Potency [5] | Potency [7]

N[C@H]1C(O)O[C@H](CO)[C@@H](O)[C@@H]1O (some centres undefined)
active: Potency [3] 30.9 µM
inactive: outcome [1] | outcome [2] | Potency [8] | Potency [4] | Potency [5] | Potency [6] | Potency [7]

C[n+]1ccccc1/C=N/O
inactive: outcome [1] | outcome [2] | Potency [3] | Potency [8] | Potency [4] | Potency [5] | Potency [6] | Potency [7]

O=P(O)(O)C(O)(Cc1cccnc1)P(=O)(O)O
inactive: outcome [1] | outcome [2] | Potency [3] | Potency [8] | Potency [4] | Potency [5] | Potency [7]

CNCCc1ccccn1
inactive: outcome [1] | outcome [2] | Potency [3] | Potency [8] | Potency [4] | Potency [5] | Potency [6] | Potency [7]

CC[C@@]1(c2ccccc2)NC(=O)N(C)C1=O
inactive: outcome [1] | outcome [2] | Potency [4] | Potency [5] | Potency [6] | Potency [7]

C[C@@H]1CC[C@@]2(OC1)O[C@H]1C[C@H]3[C@@H]4CC[C@H]5C[C@@H](O)CC[C@]5(C)[C@H]4CC(=O)[C@]3(C)[C@H]1[C@@H]2C
inactive: outcome [1] | outcome [2] | activity change, negative = inhibition [8] 11.3% [at 10.5 µM] | activity change, negative = inhibition [4] 3.54% [at 10.5 µM] | activity change, negative = inhibition [5] 10.1% [at 10.5 µM] | activity change, negative = inhibition [6] 3.03% [at 6.97 µM] | activity change, negative = inhibition [7] 29.8% [at 10.5 µM]

CN(C)CCc1c[nH]c2ccc(C[C@H]3COC(=O)N3)cc12
inactive: outcome [1] | outcome [2] | Potency [8] | Potency [4] | Potency [5] | Potency [6] | Potency [7]

CCN1CCN(C(=O)N[C@@H](C(=O)N[C@@H]2C(=O)N3C(C(=O)O)=C(CSc4nnnn4C)CS[C@H]23)c2ccc(O)cc2)C(=O)C1=O
inactive: outcome [1] | outcome [2] | Potency [8] | Potency [4] | Potency [5] | Potency [6] | Potency [7]

COc1cnc(NS(=O)(=O)c2ccc(N)cc2)nc1
inactive: outcome [1] | outcome [2] | Potency [3] | Potency [4] | Potency [5] | Potency [7]

O=S(=O)(O)c1cc(I)c(O)c2ncccc12
inactive: outcome [1] | outcome [2] | Potency [8] | Potency [5] | Potency [6] | Potency [7]

NS(=O)(=O)c1cc2c(cc1C(F)(F)F)NCNS2(=O)=O
inactive: outcome [1] | outcome [2] | Potency [3] | Potency [4] | Potency [5] | Potency [6]

CN1C(CCl)Nc2cc(Cl)c(S(N)(=O)=O)cc2S1(=O)=O (centres undefined)
inactive: outcome [1] | outcome [2] | Potency [3] | Potency [8] | Potency [4] | Potency [5] | Potency [6]

CN(C)CCC[C@@]1(c2ccc(F)cc2)OCc2cc(C#N)ccc21
inactive: outcome [1] | outcome [2] | Potency [8] | Potency [4] | Potency [5] | Potency [7]

C[C@@H]1NC(=O)[C@@H](N)CNC(=O)[C@H](C2CCNC(N)=N2)NC(=O)/C(=C/NC(N)=O)NC(=O)[C@H](CNC(=O)C[C@@H](N)CCCN)NC1=O (some centres undefined)
inactive: outcome [1] | outcome [2] | activity change, negative = inhibition [3] -6.52% [at 0.435 µM] | activity change, negative = inhibition [4] 3.32% [at 0.435 µM] | activity change, negative = inhibition [5] 10.4% [at 0.435 µM] | activity change, negative = inhibition [7] 1.92% [at 0.435 µM]

CCCCC(CC)CCC(CC(C)C)OS(=O)(=O)O (centres undefined)
active: Potency [4] 31.7 µM
inactive: outcome [1] | outcome [2] | Potency [3] | Potency [5] | Potency [7]
